Experimental data from PubChem BioAssay AID540259 (Broad Institute, 2011).
Measured potencies and affinities stand elsewhere. Calls of active or inactive are those of the source.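 The calls were made as follows: active = cell killing, meaning signal decrease, with fitted half-maximal dose at or below ten times the top valid tested dose; inconclusive = poor fit, or flat curve with 30 to 70% signal loss; inactive = the rest.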

Assay: ATP-based viability loss in HeLa cells – cell-based, CellTiter-Glo luminescence, cherry-pick samples, cytotoxicity control for MITF activator project, dose response (AID 540259)
Conditions: 24 h; series mostly up to 35 µM

SMILES | outcome
CCC(C)NC(=O)c1cc(-c2ccc(OC)cc2)on1 (stereo unspecified) | inactive
Cc1ccc(O)c(-n2nc3ccccc3n2)c1 | inactive
COc1ccc(/C=C2\CCn3c2nc2ccccc2c3=O)cc1OC | inactive
Cc1ccsc1C(=O)OCc1nnc(-c2ccccc2)o1 | inactive
N#Cc1ccsc1NC(=O)CCc1ccccc1 | inactive
Cc1cccc(-c2nc(C#N)c(NC3CCCCC3)o2)c1 | inactive
CCN=c1scc(-c2ccc(F)cc2)n1/N=C/c1ccccn1 | inactive
Cc1ccc(NC(=O)N2CCc3ccccc3C2)cc1C | inactive
COc1cccc(C2Nc3ccccc3C(=O)N2c2ccc(F)cc2)c1O (stereo unspecified) | inactive
O=C(NC1CCCCCC1)c1cc2c(=O)n3ccccc3nc2s1 | inactive
CC(C)(C)c1csc(NC2=NS(=O)(=O)c3ccccc32)n1 | inactive
COc1ccc2cc(C(N)=O)c(=Nc3ccccc3)oc2c1 | inactive
Oc1nc(Nc2ccccc2)sc1/C=C1\C=Nc2ccccc21 | inactive
O=Cc1ccc(OCc2ccc3ccccc3c2)cc1 | inactive
CC(=O)c1cccc(OCc2cc(C(=O)N(C)Cc3cnccn3)no2)c1 | inactive
c1ccc(-c2ccc3[nH]ccc3c2)cc1 | inactive
Cc1ccc(S(=O)(=O)Nc2cccc(-c3ccc(N4CCCCCC4)nn3)c2)cc1 | inactive
CCC(=O)N1CCc2nc(-c3ccccc3)sc2C1 | inactive

SMILES | outcome
COc1cccc2[nH]c(=O)c(-c3ccccc3)cc12 | inactive
CC(=O)c1cnc2nc(SCc3ccccc3)nn2c1C | inactive
COc1ccc(-c2nnc(SCc3ccccc3)n2N)cc1 | inactive
CC(C)C(=O)Nc1cccc(C(=O)Nc2nnc(C(C)C)s2)c1 | inactive
Cc1ccc(-n2nnc3ccccc3c2=O)cc1C | inactive
COc1cccc(/C=N/Nc2c(Cl)cncc2Cl)c1O | inactive
COc1ccc2cc(-c3csc(-c4cccnc4)n3)ccc2c1 | inactive
Cc1ccc(NC(=O)CCCc2ccccc2)nc1 | inactive
CC(C)c1ccc(CNc2ncc(Br)cn2)cc1 | inactive
CSc1nc2ccc(NC(=O)c3cccs3)cc2s1 | inactive
CC(NC(=O)c1cc(COc2ccccc2)on1)c1nccs1 (stereo unspecified) | inactive
O=C(O)c1ccc(-c2nc(-c3ccc(Cl)cc3)cs2)cc1 | inactive
Cc1ccc(Nc2ncc3c(n2)CC(C)(C)CC3=O)cc1 | inactive
Cc1nc2ccccc2nc(=O)c1NNc1ccccc1 | inactive
O=C(Nc1cnc2ccccc2c1)N1CCCCC1 | inactive
CCCCCc1ccc(-c2ccc(OC)cc2)nc1 | inactive
Cc1ccccc1-c1nc2cc(Cl)ccc2o1 | inactive
O=S(=O)(c1cccs1)N1CCCc2cccc(O)c21 | inactive
